M1 PAM – human M1 muscarinic receptor positive allosteric modulators, primary screen, CHO-K1 cells, Fluo-8 calcium fluorescence, 1536-well; Muscarinic acetylcholine receptor M1 (Homo sapiens), P11229; CHO-K1 hM1, ACh EC20; 0% = ACh EC20, 100% = maximal ACh; activation, % at 3 µM; actives 0.088% (n = 360,000); AID 588819, 2011; in the data active = activation above about 19%, passing the limit was not always enough
Target sequence (P11229 whole entry, looked up): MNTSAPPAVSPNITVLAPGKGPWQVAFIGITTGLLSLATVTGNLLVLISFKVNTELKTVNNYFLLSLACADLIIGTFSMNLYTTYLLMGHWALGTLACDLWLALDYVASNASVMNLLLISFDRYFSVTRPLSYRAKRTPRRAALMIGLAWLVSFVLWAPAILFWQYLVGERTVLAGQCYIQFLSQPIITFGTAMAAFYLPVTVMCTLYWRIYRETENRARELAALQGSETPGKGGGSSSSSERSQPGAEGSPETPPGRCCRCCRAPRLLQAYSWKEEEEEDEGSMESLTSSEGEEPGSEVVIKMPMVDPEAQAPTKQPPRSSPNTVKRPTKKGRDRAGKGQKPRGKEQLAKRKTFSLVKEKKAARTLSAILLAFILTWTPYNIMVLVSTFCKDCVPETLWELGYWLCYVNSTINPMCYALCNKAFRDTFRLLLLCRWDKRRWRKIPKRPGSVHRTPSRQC
M1 ag parental – counter-screen for M1 agonists: effect in parental CHO-K1 cells; AID 602248, 2012; actives 0.48% (n = 360,000); Fluo-8 calcium fluorescence; scaled to maximal ATP response, vehicle zero; activation, % at 3 µM; in the data active = activation above about 15%;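 note: untransfected CHO-K1 host cells lacking M1 receptor as counterscreen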
M1 ag – human M1 muscarinic receptor agonists, primary screen, Fluo-8 calcium fluorescence, CHO-K1 cells, HTS; activation, % at 3 µM; CHO-K1 hM1, agonist mode; 0% DMSO, 100% acetylcholine EC100; Muscarinic acetylcholine receptor M1 (Homo sapiens), P11229; actives 0.33% (n = 360,000);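 active = activation above the run's mean compound activation plus 3 SD, cut at about 16% in these data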;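 note: peak over basal fluorescence ratio within a 140 s kinetic read after compound addition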
M1 PAM parental – nonselective calcium activators in parental CHO-K1 cells, primary screen, counter-screen for M1 PAM project, cell-based, Fluo-8 calcium fluorescence, full deck, 1536-well; ATP EC20; 0% at ATP EC20, 100% at ATP max; AID 602247, 2012; actives 0.02% (n = 360,000); activation, % at 3 µM;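 active = activation above the run cutoff, the mean activation of all test compounds plus 3 SD, cut at about 40% in these data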;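 note: peak over basal fluorescence ratio in a 140 s read after ATP addition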
CHO-K1 Ca antag – nonselective inhibitor or artifact in parental CHO-K1 cells; AID 602250; inhibition, % at 3 µM; ATP-induced calcium, Fluo-8 fluorescence; actives 0.6% (n = 360,000);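 active = inhibition above a per-plate cutoff, the plate's mean sample inhibition plus 3 SD, cut at about 24% in these data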;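 note: 0% = DMSO plus EC80 ATP and 100% = DMSO alone without ATP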
M1 antag – human M1 muscarinic receptor antagonists, primary screen, CHO-K1 cells, Fluo-8 calcium fluorescence, 1536-well; actives 1.3% (n = 360,000); inhibition, % at 3 µM; CHO-K1 hM1, ACh EC80 antagonist;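 active = percent inhibition above its own plate's cutoff, namely the mean of that plate's compound wells plus 3 SD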;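 note: peak over basal fluorescence ratio during 140 s after agonist addition; 0% = ACh EC80 plus DMSO and 100% = DMSO alone without agonist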
* = called active by the depositor. Hits are enriched below; roughly 2.3% of the tested compounds scored in any of these assays.

SMILES | M1 PAM | M1 ag parental | M1 ag | M1 PAM parental | CHO-K1 Ca antag | M1 antag
COc1cccc(CNc2cnc3ccccc3c2)c1O | -9 | 16* | 4 | 4 | 7 | 8
CCOC(=O)CSc1nc2c(sc(=S)n2-c2ccccc2OC)c(=O)n1Cc1ccco1 | -7 | 0 | -3 | -1 | 28* | 3
COc1ccc(CN2CCC(Cc3ccccc3)CC2)c(C)c1C | -25 | 3 | -8 | 25 | -9 | 33*
CC(=O)Nc1ccc(C=NNc2ccc([N+](=O)[O-])cn2)cc1 | 5 | 2 | -1 | 17 | -8 | -1
O=C(CSc1nc(=O)n(CCCN2CCOCC2)c2c1CCCC2)Nc1cccc(F)c1 | -14 | 3 | -8 | -15 | 5 | 30*
CC(=O)Nc1ccc(S(=O)(=O)NCCc2ccc(S(N)(=O)=O)cc2)cc1 | 9 | 0 | 0 | 13 | -4 | -9
CC(C)CCOc1cccc(OCC(=O)Nc2ccncc2)c1 | -14 | 14 | 0 | -15 | 28* | 26
O=C(NC(=S)Nc1ncccn1)c1ccc(Cl)cc1Cl | 10 | 21* | -6 | 12 | -4 | -7
Nc1ccc2c(c1)Cc1cc([N+](=O)[O-])ccc1-2 | -12 | 26* | 5 | 9 | 13 | 20
CC(C)C[C@H]1CNC(=S)N1CC1CCN(CC2CCC(C(C)(C)C)CC2)CC1 (some centres not stated) | -31 | 1 | -10 | 9 | -6 | 76*
Cc1nc(Nc2ccc(Cl)cc2)c(C#N)c(=O)[nH]1 | 13 | 0 | 1 | -18 | 11 | -11
Cc1cc(Cl)ccc1NC(=S)N1CCN(Cc2ccccc2)CC1 | 2 | 1 | 3 | 7 | 2 | 2
CC(=O)Oc1ccc(C)cc1-n1nc2ccccc2n1 | 4 | 0 | -2 | -5 | 24* | 2
CC1CCC(CN2CCN=C2Nc2ccccc2)CC1 (configuration not stated) | -17 | 0 | -11 | -13 | 3 | 34*
CCNC(=S)N1CCC(n2cnc3ccccc32)CC1 | 4 | 0 | -5 | 8 | -10 | -5
O=c1c2ccccc2nnn1CSc1nnc(COc2ccc(Cl)cc2)n1Cc1ccco1 | 1 | 1 | -4 | 16 | -4 | -1
O=C(Nc1ccccc1)c1oc2ccccc2c1NC(=O)C1CC1 | 2 | 6 | 1 | -1 | -5 | -3
Cc1ccc(N2C(=O)NC(C(F)(F)F)(C(F)(F)F)C3=C2CC(C)(C)CC3=O)cc1 | -6 | 0 | -9 | 4 | 0 | 11
O=c1c2cc(O)c(O)cc2oc2cc(O)c(C3OC(CO)C(O)C(O)C3O)c(O)c12 (configuration not stated) | 3 | 0 | -2 | 10 | -5 | -11
Cc1nc2ccccn2c1-c1csc(NCc2ccco2)n1 | 4 | 5 | -1 | -8 | -2 | -3
Cc1ccc(NC(=S)N2C3CCCC2CC(NC(=O)C2CC2)C3)cc1C (configuration not stated) | 2 | 0 | -13 | 14 | -18 | -5
COc1ccc(CNC(=O)C2CCN(C(=O)c3csc(Nc4ccc(C)cc4)n3)CC2)cc1 | -2 | 3 | 0 | -14 | 14 | 5
CCCNC(=O)C1(C)CCN(CCOc2ccc(Cl)cc2)C1 (configuration not stated) | -9 | 0 | -9 | -13 | 9 | 14
Cc1cccc(C)c1N(CC(=O)NCc1ccccc1)C(=O)c1csnn1 | 12 | 1 | -5 | 5 | -14 | -3
O=C(NC(=S)Nc1cccc2cc(O)ccc12)c1ccco1 | 12 | 31* | 6 | -5 | 10 | -15
SMILES | M1 PAM | M1 ag parental | M1 ag | M1 PAM parental | CHO-K1 Ca antag | M1 antag
COc1cccc(N(C(=O)c2snc(C(N)=O)c2N)C(C(=O)NCC2CCCO2)c2ccc(F)cc2)c1 (configuration not stated) | 10 | 3 | -1 | 29 | -25 | -15
CCOC(=O)c1cncc(O)c1 | 1 | 2 | -3 | 2 | -5 | -4
CCOC(=O)C(NC(=O)c1ccc(OC)cc1)(N1CCCC1=O)C(F)(F)F (configuration not stated) | 6 | 0 | -10 | 10 | 3 | -9
CNC(=S)N1C2CCC1CC(NC(=O)NC13CC4CC(CC(C4)C1)C3)C2 (configuration not stated) | 7 | 0 | -3 | -2 | 0 | -5
CCN1CCN(c2ccc(S(=O)(=O)N3CCOCC3)cc2NC(=O)c2cc(F)c(F)c(F)c2F)CC1 | 0 | 0 | -8 | 11 | -7 | -7
CCN(CC)S(=O)(=O)c1ccc(S(=O)(=O)Nc2ccc3c(c2)oc2ccccc23)cc1 | -6 | 0 | -3 | -6 | 25* | 5
CCn1c(SCc2ccccc2)nnc1-c1ccc(S(=O)(=O)N2CCCCC2)cc1 | -12 | 6 | -2 | 9 | 2 | 27*
CC(C)c1ccc(NC2CCCN(C(=O)CSc3nncn3C)C2)cc1 (configuration not stated) | 16 | 0 | 0 | 30 | -1 | -20
Cc1ccc(C)c(NC(=O)Cn2nc(C(F)(F)F)cc2C2CC2)c1 | 26* | 0 | 1 | 2 | -41 | -20
Cc1cc(Br)ccc1NC(=O)CN(C)C(=O)Cn1c(=O)cnc2ccccc21 | -17 | 0 | -6 | -21 | 1 | 29*
Cc1ccccc1OCCCCc1c(C)n[nH]c1C | -13 | 9 | -2 | -4 | 15 | 29*
COc1ccccc1CNc1nc(NCc2ccccc2F)c2sccc2n1 | -16 | 17* | 1 | 5 | 28* | 40*
O=C(CSc1nnc(Cn2nnc3ccccc32)o1)N(Cc1ccc(Cl)cc1)c1ccccc1 | -12 | 3 | 1 | -1 | 19 | 20*
C=C1C(=O)[C@]23C[C@H]1CCC2[C@@]1(C)C(C[C@@H]3O)[C@](C)(C(=O)OC)CC[C@@H]1OC(C)=O (some centres not stated) | -23 | 6 | -6 | 0 | 29* | 52*
COc1ccc(N2CC(NC(=O)Nc3ccccc3)CC2=O)cc1 (configuration not stated) | 2 | 15* | 2 | 1 | 11 | 1
COc1ccc(N2CC(C(=O)Nc3c4c(nn3-c3ccc(OC)cc3)CS(=O)(=O)C4)CC2=O)cc1 (configuration not stated) | 26* | 1 | 1 | 5 | -2 | -26
CSc1nc(COC(=O)NC(C)C)c(COC(=O)NC(C)C)n1Cc1ccccc1 | 0 | 0 | -6 | 11 | -7 | 6
Cc1nnc(SCC(=O)Nc2ccc(S(=O)(=O)N3CCCC3)cc2)n1N | -21 | 0 | -3 | 1 | -2 | 54*
CC1(C)Cc2c(sc3ncn(N)c(=N)c23)CO1 | 9 | -1 | 0 | -4 | 27* | -16

High-throughput results deposited in PubChem BioAssay by The Scripps Research Institute Molecular Screening Center.
